# Bioassay records as filed in PubChem BioAssay.
# SNCA expr inhib: SNCA gene expression inhibition. HEK-293 SNCA-luciferase knock-in, luminescence, 24 h. Potency, µM (top dose mostly 57.2 µM), hits mostly inhibitors. 140,000 tested, 0.17% active; further: nearly all actives have a fitted effect of over 45% in size
# KDM5B inh: inhibitors of human KDM5B histone demethylase. Q9UGL1. KDM5B demethylase, FDH-coupled NADH fluorescence (FDH is formaldehyde dehydrogenase). Potency, µM (series often up to 57.7 µM), actives largely listed as inhibitors. 220,000 tested, 2.6% active; further: nearly all actives have a fitted effect of over 70% in size
#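 Compound dilutions met 200 nM (final) KDM5BΔAP for 10 min at room temperature before substrate addition. The substrate mix held 12.5 µM H3K4me3 with cofactors 25 µM α-ketoglutarate and 50 µM Fe²⁺. NADH signal gain over 30 min defined activity.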
# SNCA viab count: reduces viability of HEK-293 SNCA reporter cells | HEK-293-SNCA-luc viability, GF-AFC fluorescence, 24 h | 150,000 tested, 0.12% active | AID 1671193 | Potency, µM (top dose mostly 57.1 µM), hits mostly cytotoxic; further: nearly all actives have a fitted effect of over 30% in size
#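 Cytotoxicity counterscreen: after 24 h compound treatment of genome-edited SNCA-luciferase HEK-293 cells, live-cell protease substrate GF-AFC read by fluorescence after 30 min; activity scaled between DMSO (0%) and medium-only (-100%), curves Hill-fitted.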
# IP6K1 inh: IP6K1 kinase inhibition. Q92551. 140,000 tested, 0.81% active. activity change, % (series mostly up to about 58 µM). IP6K1 kinase, ADP-Glo luminescence, 2 h; stronger effect = lower value; in the data active means activity change below about -25%
#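 ADP-Glo luminescence measures ADP made by human IP6K1 during a 2 h RT reaction with ATP/IP6 (mix at 1.3 mM/130 uM); top library doses 57.5 and 19.1 uM final.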
# IP6K1 inh cnf: human IP6K1 inhibition, confirmatory; shares compounds with IP6K1 inh; recombinant IP6K1 kinase, ADP-Glo luminescence, 2 h; Potency, µM (highest dose often 49 µM), actives largely listed as inhibitors; 1,200 tested, 13% active; further: nearly all actives have a fitted effect of over 65% in size
# A number is an active result; i = inactive; ? = inconclusive; nt = no result shown; [ ] = dose if it differs, or a comment. Sampled rows, rich in hits. Any-hit rate of the full collection: about 2.8%. Unless noted, the call rests on the fitted dose curve; in most records, active means well fitted curve in the direction sought with a large enough effect; inconclusive means small, poorly fitted or top-dose-only effect, or another doubt; inactive means no such curve, though single readings can be large; an effect the other way counts as inactive or inconclusive.
SMILES,SNCA expr inhib,KDM5B inh,SNCA viab count,IP6K1 inh,IP6K1 inh cnf
c1nc(N2C[C@@H](c3ccc4c(c3)OCO4)[C@@H]3[C@H]2C2CCN3CC2)c2[nH]cnc2n1,i,i,i,i,nt
CCOC(=O)[C@H]1CN(C(=O)CC2CCCC2)[C@]2(C)C(=O)Nc3ccccc3[C@H]12,i,nt,i,i,nt
Cn1nc(-c2cccs2)cc1[C@H]1CN2CC[C@H]1C[C@@H]2COC(=O)Nc1ccccc1,?,i,?,i,nt
COc1cc2c(cc1Oc1ccccc1)NC(=O)C21CCN(c2nc(C)cnc2C)CC1,?,32µM,?,-32,?
CN(C)Cc1ccccc1-c1ccc2n(c1=O)C[C@H]1C[C@@H]2CN(C(=O)C2CCCCC2)C1,i,35µM,i,i,nt
O=C(c1ccsc1)N1CC(CO)C2(CCNCC2)C1 (centres undefined),i,i,i[12.5 µM],i,nt
COc1cc2c(cc1OC1CCCC1)NC(=O)C21CCN(c2cnccn2)CC1,?,?,i,-30,i
CN(C)[C@@H]1C(=O)C(C(N)=O)=C(O)[C@@]2(O)C(=O)C3=C(O)c4c(O)cccc4[C@@](C)(O)[C@H]3C[C@@H]12,i,nt,i,-75,i
COc1cc2c(cc1OCC1CC1)NC(=O)C21CCN(c2nc(C)cc(C)n2)CC1,?,i,i,-25,i
Cc1cccn2c(CC(=O)N3CCN(C)[C@@H]4CS(=O)(=O)C[C@@H]43)cnc12,i,28µM,i,i,nt
COc1cc2c(cc1OCC1CC1)NC(=O)C21CCN(C(=O)c2cccc(C#N)c2)CC1,i,i,i,-27,i
Cc1cccc(OCC(=O)N2CCN(Cc3cc(=O)n4nc(-c5ccccc5Cl)sc4n3)CC2)c1,i,i,i,-30,i
CC(C)N1CC2CCC(C1)N2C(=O)c1ccncc1,i,i,i,i,nt
CC[C@H]1CN2CC[C@H]1C[C@@H]2CNCc1ccc(C(F)(F)F)cc1,i,i,i,i,nt
CCCS(=O)(=O)Nc1ccc(=O)n2c1[C@@H]1C[C@@H](CN(S(=O)(=O)c3ccc(OC)cc3)C1)C2,i,22µM,i,i,nt
COc1ccsc1CNCC[C@@]1(c2ccccn2)CCOC2(CCCC2)C1,nt,nt,i,i,nt
CCOP(=O)(OCC)Oc1ccc2c(C)cc(=O)oc2c1,nt,nt,i,i,nt
Cc1noc(C)c1CN1CCCCC1c1cccnc1 (centres undefined),i,i,i,i,nt
CCCS(=O)(=O)Nc1ccc(=O)n2c1[C@@H]1C[C@@H](CN(C(=O)Nc3ccc(OC)cc3)C1)C2,i,28µM,i,i,nt
Cc1cc(SCc2sc(-c3ccc(C(F)(F)F)c(F)c3)nc2C)ccc1OCC(=O)O,i,nt,i,-30,?
COc1ccc2c(c[n+](C)c3c4cc5c(cc4ccc23)OCO5)c1OC,?,nt,?,nt,?
O=C(Cc1ccc(F)cc1)N1CCN(Cc2ccccc2-c2cccnc2)CC1,i,nt,i[12.5 µM],i,nt
Cc1ccc([N+](=O)[O-])[c]2c1[O][Hg]2,?,nt,?,-83,1µM
Cc1sc2c(c1C)C(c1ccc(Cl)cc1)=N[C@@H](CC(=O)Nc1ccc(O)cc1)c1nnc(C)n1-2,nt,nt,i[12.5 µM],i,nt
O=C1NC[C@H]2CN(C3CCOCC3)CCN12,i,i,i,i,nt
SMILES,SNCA expr inhib,KDM5B inh,SNCA viab count,IP6K1 inh,IP6K1 inh cnf
CN1CCN(C(=O)Cc2c[nH]c3ncc(-c4cccc(OC(F)(F)F)c4)cc23)CC1,i,35µM,i,-53,?
CC[C@H]1C[C@H]2[C@@H]3CCC4=CC(=O)CC[C@@H]4[C@H]3CC[C@]2(C)[C@H]1O,i,nt,i,i,nt
CN(CCOc1ccccc1)c1ccc([N+](=O)[O-])c2cccnc12,nt,i,nt,nt,nt
COc1ccc2[nH]c(-c3ccccc3)c(CCN(C)C)c2c1,nt,nt,i,i,nt
CN(C)CC(=O)Nc1ccc2n(c1=O)C[C@H]1C[C@@H]2CN(S(=O)(=O)c2ccccc2)C1,?,?,i,i,nt
CCOc1ccc(CN(CCc2ccc3c(c2)OCO3)Cc2cccc(OC)c2)cc1,i,?,i,-31,i
CN1CCN(C(=O)Cc2c[nH]c3ncc(-c4ccc5c(c4)OCO5)cc23)CC1,i,?,i,-27,?
O=C1OC(c2ccc(O)c(S(=O)(=O)O)c2)(c2ccc(O)c(S(=O)(=O)O)c2)c2c(Br)c(Br)c(Br)c(Br)c21,i,nt,i,-65,21µM
